Source: PubChem BioAssay (NCATS)
“And” between values parts separate entries of the source, which are not always exact repeats. Equal entries are not always repeated. Inconclusive results are not listed. The source made the active and inactive calls. Unless noted, the call rests on the fitted dose curve; in most records, active means well fitted curve in the direction sought with a large enough effect; inconclusive means small, poorly fitted or top-dose-only effect, or another doubt; inactive means no such curve, though single readings can be large; an effect the other way counts as inactive or inconclusive.

Assays:
[1] = target: Voltage-gated inwardly rectifying potassium channel KCNH2 (Homo sapiens) (UniProt Q12809); assay: qHTS Assay for Small Molecule Inhibitors of the Human hERG Channel Activity (AID 588834);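 further: lower thallium flux fluorescence means stronger hERG block; nearly all actives have a fitted effect of over 50% in size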; further: potency means the concentration at half of the fitted maximal effect
How it was run: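 U2OS cells transduced with hERG via BacMam (MOI ~100), plated 2000/well, loaded with FluxOR thallium dye, compound ~10 min, then stimulation buffer; fluorescence decrease read kinetically; AC50 from Hill fits.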

[2] = target: Luciferin 4-monooxygenase (Photinus pyralis) (UniProt P08659); assay: Biochemical firefly luciferase enzyme assay for NPC (AID 624030); further: nearly all actives have a fitted effect of over 70% in size; further: potency means the concentration at half of the fitted maximal effect
How it was run: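 Purified P. pyralis luciferase at 10 nM in 50 mM Tris Acetate (final), luminescence read within 5 minutes of enzyme addition to compounds. Activity normalised to PTC124 versus DMSO; concentration-response curves classed by r2, magnitude and activity.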

[3] = S16 Schwann cell viability assay (CellTiter-Glo assay) (AID 624031); further: nearly all actives have a fitted effect of over 70% in size; further: potency means the concentration at half of the fitted maximal effect
How it was run: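 Following overnight culture in 10% FBS DMEM, parental S16 rat Schwann cells are dosed for 24 h at 37 °C. Viability is read as CellTiter-Glo luminescence and expressed as % activity relative to DMSO (0%) and no-cell wells.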

[4] = S16 Schwann cell PMP22 intronic element firefly luciferase assay (AID 624032); further: nearly all actives have a fitted effect of over 30% in size; further: potency means the concentration at half of the fitted maximal effect
How it was run: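 Rat S16 Schwann cells stably carrying firefly luciferase driven by a PMP22 intronic element, in 10% FBS, treated 24 h at 37 C. ONE-Glo luminescence normalized to PTC124 control and DMSO (0%); curves classed by r2, magnitude and activity.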

[5] = S16 Schwann cell PMP22 intronic element beta-lactamase assay (AID 624044; calls by dose curve; further: nearly all actives have a fitted effect of over 15% in size; further: potency means the concentration at half of the fitted maximal effect)
How it was run: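 Rat S16 Schwann cells with beta-Lac driven by a PMP22 intronic element, compound-treated 24 h at 37 °C. LiveBLAzer FRET B/G read: 460 nm normalized to potassium clavulanate vs DMSO; 535 nm FRET as viability; concentration-effect curves classified.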

[6] = qHTS of Trypanosoma Brucei Inhibitors: LOPAC Validation (AID 624147)
How it was run: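 Glycolytic pyruvate kinase of T. brucei was incubated with substrate, test compound and 130 uM ADP for 45 minutes at room temperature. Luminescent Kinase-Glo Plus signal was measured after 10 minutes.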

[7] = target: Glucagon-like peptide 1 receptor (Homo sapiens) (UniProt P43220); assay: qHTS of GLP-1 Receptor Agonists: LOPAC Validation (AID 624148);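 further: higher luminescence signal means agonism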
How it was run: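 HEK293 cells stably co-expressing GLP-1R and a cAMP-responsive luciferase reporter, plated 12 hours before compound, then incubated 4-6 hr at 37 deg C. Luminescence read 12 min after detection reagent.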

[8] = qHTS of Nrf2 Activators: LOPAC Validation (AID 624149)
How it was run: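 ARE reporter activation measured in AREc32 firefly luciferase cells after 24 hr compound exposure; Steady-Glo luminescence.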

[9] = target: Glutaminase kidney isoform, mitochondrial (Homo sapiens) (UniProt O94925); assay: qHTS for Inhibitors of Glutaminase (GLS): LOPAC Validation (AID 624146); further: nearly all actives have a fitted effect of over 60% in size; further: potency means the concentration at half of the fitted maximal effect
How it was run: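 Human kidney-isoform GLS in 45 mM KH2PO4 pH 8.2, 0.02% Tween-20, with compound, started with 1mM L-Glutamine (added stock). Glutamate oxidase/HRP/Amplex red coupled fluorescence read at start and after 30 min at RT.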

Measured: Potency

Voltage-gated inwardly rectifying potassium channel KCNH2 (Homo sapiens), sequence (Q12809 whole entry, looked up): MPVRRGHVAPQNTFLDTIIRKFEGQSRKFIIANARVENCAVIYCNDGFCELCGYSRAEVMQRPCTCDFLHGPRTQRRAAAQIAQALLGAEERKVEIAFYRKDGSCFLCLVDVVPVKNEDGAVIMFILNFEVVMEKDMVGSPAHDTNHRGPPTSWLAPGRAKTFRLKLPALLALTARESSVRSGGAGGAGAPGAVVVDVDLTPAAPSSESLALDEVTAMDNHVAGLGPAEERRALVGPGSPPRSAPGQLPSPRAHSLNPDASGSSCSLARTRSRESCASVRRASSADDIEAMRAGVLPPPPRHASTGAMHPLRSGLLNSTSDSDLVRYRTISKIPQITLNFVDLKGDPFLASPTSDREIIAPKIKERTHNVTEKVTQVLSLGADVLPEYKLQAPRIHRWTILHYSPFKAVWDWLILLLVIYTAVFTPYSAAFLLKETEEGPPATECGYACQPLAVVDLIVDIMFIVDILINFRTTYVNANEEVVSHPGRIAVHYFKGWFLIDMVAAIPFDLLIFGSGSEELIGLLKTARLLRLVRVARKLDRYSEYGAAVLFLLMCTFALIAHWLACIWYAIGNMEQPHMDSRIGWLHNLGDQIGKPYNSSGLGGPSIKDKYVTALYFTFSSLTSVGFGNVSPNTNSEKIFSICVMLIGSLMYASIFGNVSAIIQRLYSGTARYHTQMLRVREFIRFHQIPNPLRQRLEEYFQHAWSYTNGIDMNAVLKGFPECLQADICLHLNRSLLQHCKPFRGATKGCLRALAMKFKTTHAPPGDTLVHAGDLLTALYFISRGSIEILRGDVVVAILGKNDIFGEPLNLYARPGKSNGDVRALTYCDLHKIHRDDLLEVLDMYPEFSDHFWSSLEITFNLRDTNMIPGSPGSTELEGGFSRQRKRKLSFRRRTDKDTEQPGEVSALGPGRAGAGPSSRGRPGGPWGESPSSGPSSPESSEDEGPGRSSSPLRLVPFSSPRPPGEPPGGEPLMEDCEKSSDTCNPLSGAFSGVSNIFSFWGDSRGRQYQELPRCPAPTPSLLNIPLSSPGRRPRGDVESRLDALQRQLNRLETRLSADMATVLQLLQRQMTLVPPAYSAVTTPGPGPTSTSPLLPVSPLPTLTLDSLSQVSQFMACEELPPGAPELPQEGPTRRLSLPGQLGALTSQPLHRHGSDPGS
Glucagon-like peptide 1 receptor (Homo sapiens), sequence (P43220 whole entry, looked up): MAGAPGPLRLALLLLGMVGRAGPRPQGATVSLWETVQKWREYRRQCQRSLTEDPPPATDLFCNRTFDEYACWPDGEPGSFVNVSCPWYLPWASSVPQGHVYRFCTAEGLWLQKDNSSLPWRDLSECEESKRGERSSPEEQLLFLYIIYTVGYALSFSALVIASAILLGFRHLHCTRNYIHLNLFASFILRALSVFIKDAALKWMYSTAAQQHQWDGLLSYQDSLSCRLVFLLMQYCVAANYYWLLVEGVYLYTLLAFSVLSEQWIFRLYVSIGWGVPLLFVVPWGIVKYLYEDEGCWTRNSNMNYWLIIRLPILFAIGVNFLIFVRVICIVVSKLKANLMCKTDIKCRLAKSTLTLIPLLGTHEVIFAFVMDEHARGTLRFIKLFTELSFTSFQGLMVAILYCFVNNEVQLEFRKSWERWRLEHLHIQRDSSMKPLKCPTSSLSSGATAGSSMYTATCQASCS
Glutaminase kidney isoform, mitochondrial (Homo sapiens), sequence (O94925 whole entry, looked up, canonical isoform): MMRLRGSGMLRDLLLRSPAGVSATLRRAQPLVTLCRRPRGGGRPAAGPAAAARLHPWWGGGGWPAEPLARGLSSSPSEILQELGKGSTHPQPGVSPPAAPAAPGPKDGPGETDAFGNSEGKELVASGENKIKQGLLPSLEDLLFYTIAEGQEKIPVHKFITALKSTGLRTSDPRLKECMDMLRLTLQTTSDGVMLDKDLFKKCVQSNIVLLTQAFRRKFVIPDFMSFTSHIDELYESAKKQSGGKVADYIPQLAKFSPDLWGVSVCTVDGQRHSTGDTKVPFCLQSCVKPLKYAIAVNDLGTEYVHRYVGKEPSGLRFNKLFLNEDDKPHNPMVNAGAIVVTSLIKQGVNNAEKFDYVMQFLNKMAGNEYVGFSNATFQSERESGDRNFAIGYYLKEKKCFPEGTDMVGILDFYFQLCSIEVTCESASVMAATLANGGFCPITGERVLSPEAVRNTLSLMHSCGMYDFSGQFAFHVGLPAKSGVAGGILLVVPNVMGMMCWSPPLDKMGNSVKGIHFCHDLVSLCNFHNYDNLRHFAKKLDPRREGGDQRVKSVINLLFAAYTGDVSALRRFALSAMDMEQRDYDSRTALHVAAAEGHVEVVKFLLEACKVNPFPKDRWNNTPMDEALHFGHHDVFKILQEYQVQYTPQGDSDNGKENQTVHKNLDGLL
Luciferin 4-monooxygenase (Photinus pyralis), sequence (P08659 whole entry, looked up): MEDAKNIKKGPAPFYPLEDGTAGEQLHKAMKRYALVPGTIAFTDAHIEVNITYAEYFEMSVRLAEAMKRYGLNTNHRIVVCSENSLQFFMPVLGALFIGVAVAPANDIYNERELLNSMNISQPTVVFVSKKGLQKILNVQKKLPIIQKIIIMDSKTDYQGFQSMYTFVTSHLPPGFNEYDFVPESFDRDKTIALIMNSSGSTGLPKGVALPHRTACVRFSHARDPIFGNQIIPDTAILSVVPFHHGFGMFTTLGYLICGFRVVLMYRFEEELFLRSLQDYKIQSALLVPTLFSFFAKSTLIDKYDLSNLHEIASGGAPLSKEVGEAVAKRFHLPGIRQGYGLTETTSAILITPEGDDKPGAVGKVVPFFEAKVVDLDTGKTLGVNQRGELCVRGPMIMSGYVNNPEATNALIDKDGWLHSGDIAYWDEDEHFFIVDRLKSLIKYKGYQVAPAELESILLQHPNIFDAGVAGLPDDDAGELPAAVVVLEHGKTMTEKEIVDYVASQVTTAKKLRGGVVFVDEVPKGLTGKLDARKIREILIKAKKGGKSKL

CN1CCN(C(=O)O[C@H]2c3nccnc3C(=O)N2c2ccc(Cl)cn2)CC1
inactive: [1] | [2] | [3] | [4]

CC(C)(N)Cc1ccc(Cl)cc1
inactive: [1] | [2] | [3] | [4]

C=C1CC[C@@]2(O)[C@H]3Cc4ccc(O)c5c4[C@@]2(CCN3CC2CC2)[C@H]1O5
inactive: [1] | [2] | [3] | [4]

O=P1(NCCCl)OCCCN1CCCl (configuration not stated)
inactive: [1] | [2] | [3] | [4] | [5]

CCN(C(C)=O)c1cccc(-c2ccnc3c(C#N)cnn23)c1
inactive: [1] | [2] | [3] | [4]

CC(C)NCC(O)c1ccccc1Cl (configuration not stated)
inactive: [1] | [2] | [3] | [4]

CN1C(=S)CN=C(c2ccccc2)c2cc(Cl)ccc21
inactive: [1] | [2] | [3] | [4] | [5]

CC(C)=CC1C(C(=O)OCc2cccc(Oc3ccccc3)c2)C1(C)C (configuration not stated)
inactive: [1] | [2] | [3] | [4] | [5]

Cc1ccc(S(=O)(=O)N[C@@H](CCCCN)C(=O)CCl)cc1
inactive: [1] | [2] | [3] | [4] | [5] | [6] | [7] | [8]

c1ccc(C2CC2)c(OCC2=NCCN2)c1
inactive: [1] | [2] | [3] | [4] | [9] | [6] | [7] | [8]

CC[C@@H](CO)NC(=O)[C@@H]1C=C2c3cccc4c3c(cn4C)C[C@H]2N(C)C1
inactive: [1] | [2] | [3] | [4] | [5] | [7] | [8]

NP(N)(=O)NC(=O)c1ccc(F)cc1
inactive: [1] | [2] | [3] | [4]

O=C(NC(O)C(Cl)(Cl)Cl)NC(O)C(Cl)(Cl)Cl (configuration not stated)
inactive: [1] | [2] | [3] | [4]

Cc1cccc(C)c1NC1=NCCCS1
inactive: [1] | [2] | [3] | [4] | [5] | [9] | [6] | [7] | [8]

CC1NCCOC1c1ccccc1 (configuration not stated)
inactive: [1] | [2] | [3] | [4]

FC(F)(F)c1cccc(C2=CCN(CCc3ccc4ccccc4c3)CC2)c1
active: [1] 1.58 µM
inactive: [2] | [3] | [4]

C#CCOC(C(=O)OCCN(C)C)(c1ccccc1)c1ccccc1
inactive: [1] | [2] | [3] | [4] | [5]

NCC1(CC(=O)O)CCCCC1
inactive: [1] | [2] | [3] | [4] | [9] | [6] | [7] | [8]

CC(=O)Nc1cc([As](=O)(O)O)ccc1O
inactive: [1] | [2] | [3] | [4]

NCC(CC(=O)O)c1ccc(Cl)cc1 (configuration not stated)
inactive: [1] | [2] | [3] | [4] | [9] | [6] | [7] | [8]

N#CC(C#N)=Cc1ccc(O)c(O)c1
active: [9] 0.355 µM
inactive: [1] | [2] | [3] | [6] | [7] | [8]

CCCN1CCC[C@@H]2Cc3[nH]ncc3C[C@H]21
inactive: [2] | [3] | [4] | [9] | [6] | [7] | [8]

c1ccc2c(c1)OCC(C1=NCCN1)O2 (configuration not stated)
inactive: [1] | [2] | [9] | [6] | [7]

N[C@@H](Cc1ccc(N(CCCl)CCCl)cc1)C(=O)O
active: [4] 9.07 µM
inactive: [2]

CNCCC(Oc1ccc(C(F)(F)F)cc1)c1ccccc1 (configuration not stated)
inactive: [4]

CC(=O)Oc1ccccc1C(=O)Nc1ncc([N+](=O)[O-])s1
inactive: [4]
active: [2] 0.721 µM

Fc1ccc(C(OCCN2CCN(CCCc3ccccc3)CC2)c2ccc(F)cc2)cc1
inactive: [2] | [6] | [7] | [8]
active: [3] 32.2 µM | [4] 28.7 µM

CCCSc1ccc2nc(NC(=O)OC)[nH]c2c1
active: [5] 1.07 µM
inactive: [4]

CC[C@@H](CO)NC(=O)[C@@H]1C=C2c3cccc4[nH]cc(c34)C[C@H]2N(C)C1
inactive: [1] | [2] | [3] | [5] | [6] | [7] | [8]

NC(=Nc1ccccc1)Nc1ccccc1
inactive: [2] | [5]

CCC(COC(=O)c1cc(OC)c(OC)c(OC)c1)(c1ccccc1)N(C)C (configuration not stated)
inactive: [2] | [3] | [4] | [5]

CN1CCc2cccc3c2[C@H]1Cc1ccc(O)c(O)c1-3
active: [3] 32.2 µM

Cc1cccc(C)c1NC(=O)CN1CCCC1=O
inactive: [2] | [9] | [6] | [7] | [8]

CC(CCc1ccccc1)NC(C)C(O)c1ccc(O)cc1 (configuration not stated)
inactive: [2] | [3] | [6] | [8]
active: [1] 7.08 µM and 2 µM

CC(C)=CCOc1c2occc2cc2ccc(=O)oc12
inactive: [2] | [6] | [7] | [8]

CCCN1CCC[C@@H]2Cc3nc(N)ncc3C[C@H]21
inactive: [1] | [9] | [6] | [7] | [8]

COC[C@H]1OC(=O)c2coc3c2[C@@]1(C)C1=C(C3=O)C2CCC(=O)[C@@]2(C)C[C@H]1OC(C)=O (some centres not stated)
active: [9] 11.2 µM
inactive: [6] | [7] | [8]

COc1cc2c(c(OC)c1OC)-c1ccc(OC)c(=O)cc1[C@@H](NC(C)=O)CC2
active: [4] 0.102 µM | [5] 0.0891 µM

CO[C@]12CC[C@@]3(C[C@@H]1[C@](C)(O)C(C)(C)C)[C@@H]1Cc4ccc(O)c5c4[C@@]3(CCN1CC1CC1)[C@H]2O5
inactive: [2]

CN1CCN(C2=Nc3cc(Cl)ccc3Nc3ccccc32)CC1
inactive: [2]

COc1cc([C@@H]2c3cc4c(cc3[C@H](O)[C@H]3COC(=O)[C@H]23)OCO4)cc(OC)c1OC
active: [4] 0.0128 µM | [5] 0.0224 µM

Cc1c(OCC(F)(F)F)ccnc1CS(=O)c1nc2ccccc2[nH]1 (configuration not stated)
inactive: [4]

CC(=O)Nc1nnc(S(N)(=O)=O)s1
inactive: [4]

NCCc1cc(O)c(O)cc1O
inactive: [1] | [3] | [4] | [5]

O=C1NCN(c2ccccc2)C12CCN(CC1COc3ccccc3O1)CC2 (configuration not stated)
inactive: [2] | [5] | [9] | [6] | [7] | [8]
active: [1] 6.31 µM and 7.94 µM

COc1ccc(C(=O)c2c(C)n(CCN3CCOCC3)c3ccccc23)cc1
inactive: [1] | [2] | [5]

C[C@@H]1O[C@@H](O[C@H]2C[C@@H](O)[C@]3(CO)[C@H]4[C@H](O)C[C@]5(C)[C@@H](C6=CC(=O)OC6)CC[C@]5(O)[C@@H]4CC[C@]3(O)C2)[C@H](O)[C@H](O)[C@H]1O
inactive: [1] | [9] | [6] | [7] | [8]

O=C(O)c1ccc2[nH]cc(CCCCN3CC=C(c4ccccc4)CC3)c2c1
inactive: [1] | [2] | [4]

O=c1[nH]cc(F)c(=O)[nH]1
active: [5] 5.62 µM

Cc1ccc2c(n1)Oc1ccc(C(C)C(=O)OCC(=O)N(C)C)cc1C2 (configuration not stated)
active: [2] 14.4 µM

CNCC[C@H](Oc1cccc2ccccc12)c1cccs1
active: [4] 20.3 µM

O=c1[nH]c2ccccc2n1CCCN1CCC(n2c(=O)[nH]c3cc(Cl)ccc32)CC1
inactive: [2] | [9] | [6] | [7] | [8]
active: [4] 36.1 µM

CC(O)(CS(=O)(=O)c1ccc(F)cc1)C(=O)Nc1ccc(C#N)c(C(F)(F)F)c1 (configuration not stated)
inactive: [9] | [6] | [7] | [8]

CC(=O)[C@H]1CC[C@H]2[C@@H]3CC[C@H]4C[C@H](O)CC[C@]4(C)[C@H]3C(=O)C[C@]12C
inactive: [2] | [5] | [9] | [6] | [7] | [8]
